Records with an inconclusive call do not appear. Where a call stands in place of a potency, no number is given. Activity calls are given as the source filed them. Unless noted, the call rests on the fitted dose curve; in most records, active means well fitted curve in the direction sought with a large enough effect; inconclusive means small, poorly fitted or top-dose-only effect, or another doubt; inactive means no such curve, though single readings can be large; an effect the other way counts as inactive or inconclusive.
How the values were obtained:
[1] = molecular target: Alpha-galactosidase (Coffea arabica) (UniProt Q42656); test: Counterscreen for Glucocerebrosidase Inhibitors: qHTS Assay for Coffee Bean alpha-Galactosidase at pH 4.5 (AID 957); further: series mostly up to about 77 µM
Sequence of Alpha-galactosidase (Coffea arabica) (Q42656 whole entry, looked up): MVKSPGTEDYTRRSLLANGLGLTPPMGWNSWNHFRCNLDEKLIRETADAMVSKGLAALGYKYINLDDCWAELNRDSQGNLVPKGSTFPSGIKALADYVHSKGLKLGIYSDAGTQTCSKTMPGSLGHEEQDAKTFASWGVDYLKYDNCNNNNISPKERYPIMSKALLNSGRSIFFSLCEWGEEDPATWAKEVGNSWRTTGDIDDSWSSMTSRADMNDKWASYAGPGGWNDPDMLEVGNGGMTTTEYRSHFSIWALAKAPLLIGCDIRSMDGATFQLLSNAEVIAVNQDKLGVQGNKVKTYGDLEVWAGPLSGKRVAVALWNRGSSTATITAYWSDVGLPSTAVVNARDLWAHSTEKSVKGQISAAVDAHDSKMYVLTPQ
Procedure, shortened: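 Green coffee bean enzyme (2 nM final) was incubated with compounds (0.7 nM to 77 uM) and 4-methylumbelliferyl alpha-D-galactopyranoside (80 uM final) in 50 mM citric acid, 0.005% Tween-20, pH 4.5, 20 min at room temperature; AC50 from Hill fits.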

[2] = molecular target: Alpha-galactosidase (Coffea arabica) (UniProt Q42656); test: Counterscreen for Glucocerebrosidase Inhibitors: qHTS Assay for Coffee Bean alpha-Galactosidase at pH 5.9 (AID 998)
Procedure, shortened: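 Green coffee bean enzyme (2 nM final) was incubated with compounds (0.7 nM–77 uM) and 4-methylumbelliferyl alpha-D-galactopyranoside (80 uM) in citrate buffer pH 5.9, 20 min at room temperature. High-pH stop; fluorescence 365/440 nm; AC50 from Hill fits.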

[3] = Validation screen for inhibitors of Lassa infection (AID 463096; calls by dose curve; further: potency means the concentration at half of the fitted maximal effect)

| SMILES | outcome [1] | outcome [2] | Potency [3] |
| --- | --- | --- | --- |
| COc1ccccc1CNCCCCCCNCCCCCCCCNCCCCCCNCc1ccccc1OC | inactive | inactive | inactive |
| O=C(O)c1cc(=O)c2ccc(Cl)cc2[nH]1 | inactive | inactive | inactive |
| COc1[nH]c2ccc(F)cc2c1C(=O)OCC1CCN(CCNS(C)(=O)=O)CC1 | inactive | inactive | inactive |
| CCCNC[C@H](O)COc1ccccc1C(=O)CCc1ccccc1 | inactive | inactive | inactive |
| Cn1cnc2c(NC3CCCC3)ncnc21 | inactive | inactive | inactive |
| NCCNS(=O)(=O)c1cccc2cnccc12 | inactive | inactive | inactive |
| O=c1[nH]c(=O)n([C@H]2C[C@H](O)[C@@H](CO)O2)cc1/C=C/Br | – | – | inactive |
| CC1(C)C(=O)N(CCN2CCC(C(=O)c3ccc(F)cc3)CC2)c2ccccc21 | inactive | inactive | inactive |
| O=C(Cc1ccc(Cl)c(Cl)c1)OCCN1CCCC1 | inactive | inactive | inactive |
| C[N+](C)(C)CCC(=O)c1cccc2ccccc12 | inactive | inactive | 10 µM (active) |
| Cc1cccc(C)c1NC(=O)C[N+](C)(C)C | inactive | inactive | inactive |
| CCCn1c(=O)c2[nH]c(-c3ccc(OCC(=O)Nc4ccc(C#N)cc4)cc3)nc2n(CCC)c1=O | inactive | inactive | inactive |
| COC(=O)c1c(-c2cc(OC)c(OC)c(OC)c2)c2ccc(OCc3ccccn3)cc2c(=O)n1-c1ccc(N)cc1 | inactive | inactive | inactive |
| COc1ccc2c(c1)c(CC(=O)O)c(C)n2Cc1ccc(F)cc1 | inactive | inactive | inactive |
| NCCNC(=O)c1ccc(Cl)cc1 | inactive | inactive | inactive |
| COc1ccc2c(c1)c(CC(=O)N1CCOCC1)c(C)n2C(=O)c1ccc(Cl)cc1 | inactive | inactive | inactive |
| O=C1C(SCCO)=C(SCCO)C(=O)c2ccccc21 | inactive | inactive | 5.01 µM (active) |
| O=S(=O)(O)C1CCNCC1 | inactive | inactive | inactive |
| Cc1cc(C)c(NC(=O)C[C@H](CC(=O)O)c2cccc3ccccc23)c(C(=O)N2CCC3(CCCC3)CC2)c1 | inactive | inactive | inactive |
| CC(=O)NCCc1ccc(O)c(O)c1 | inactive | inactive | inactive |
| COc1ccccc1NC(=O)Nc1nc(-c2cccnc2)nc2ccccc12 | inactive | inactive | inactive |
| NC(=NCCC[C@H](N)C(=O)O)NO | inactive | inactive | inactive |
| CN(C)CCCCSC(=N)N | inactive | inactive | inactive |
| CC(N)=NCc1cccc(CN)c1 | inactive | inactive | inactive |
| N#Cc1c(-c2ccccc2)no[n+]1[O-] | inactive | inactive | 10 µM (active) |
| Cc1cc(N)c2ccccc2[n+]1CCCCCCCCCCCCCC[n+]1c(C)cc(N)c2ccccc21 | inactive | inactive | 7.08 µM (active) |
| CCn1c(=O)c2[nH]c(-c3ccccc3)nc2n(CC)c1=O | inactive | inactive | inactive |
